TDP1 cell CPT: DT40-hTDP1 cell growth loss with CPT; chicken DT40 Tdp1-/-;hTDP1 cells + 20 nM CPT, ATP luminescence, 48 h; Potency, µM (titrated, usually from 46.2 µM), inactives show at the top dose activity change, negative = growth inhibition, actives largely listed as inhibitors; hit rate 12% among 420,000; further: potency means the concentration at half of the fitted maximal effect; nearly all actives have a fitted effect of over 55% in size
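Chicken DT40 Tdp1-/- cells complemented with human TDP1, 400 cells/well, exposed to compounds plus 20 nM camptothecin for at least 48 h at 37 C; viability read as ATP content by CellTiter-Glo luminescence.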
HT1080-NT tox: kills 2HG-producing HT-1080-NT fibrosarcoma cells; HT-1080-NT fibrosarcoma viability, CellTiter-Glo ATP luminescence, 48 h; Potency, µM (doses to about 46.1 µM), for inactives: at the top dose activity, negative = less viability, usual class: cytotoxic; hit rate 1.6% among 360,000; AID 686970;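 further: NT is the 2HG producing partner of a matched IDH1 knockdown line; potency means the concentration at half of the fitted maximal effect; 0% = DMSO-treated cells and -100% = media-only wells without cells; nearly all actives have a fitted effect of over 55% in size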
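Fibrosarcoma NT cells, 750 per well in 5% FBS RPMI, were exposed to compound for 48 hours. Viability: CellTiter-Glo luminescence.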
DT40 TDP1 no CPT: qHTS for Inhibitors of human tyrosyl-DNA phosphodiesterase 1 (TDP1): qHTS in cells in absence of CPT | AID 686978, 2013 | DT40 Tdp1-/- hTDP1 cells, no CPT, ATP luminescence, 48 h | Potency, µM (doses to about 46.2 µM), without a hit: top-dose activity change, negative = growth inhibition, actives largely listed as inhibitors | hit rate 15% among 420,000; further: potency means the concentration at half of the fitted maximal effect; nearly all actives have a fitted effect of over 55% in size
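Compound effects on proliferation are scored in DT40 Tdp1-/-;hTDP1 cells in the absence of CPT. ATP levels (CellTiter-Glo luminescence) are recorded after a ≥48 hr, 37 °C incubation.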
IL1B secr inh: blocks inflammasome-driven IL-1 beta release. THP-1 LPS/ATP IL-1B secretion, AlphaLISA, 16 h; hits give low values. activity change, % at 57.5 µM. hit rate 4.7% among 360,000. AID 743279; in the data active means activity change below about -50%; inconclusive means mostly about -30% to -49%
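THP-1 cells pretreated 1 hr with compounds (up to 57.5 uM final), then stimulated with LPS (250 ng/mL final) plus ATP (1.25 mM final); secreted IL-1B measured by AlphaLISA after 16 hr, decreased signal indicating inhibition.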
HT1080 IDH1KD tx: HT-1080 IDH1 knockdown cell toxicity (counter line) | HT-1080 IDH1 knockdown viability, ATP luminescence, 48 h | Potency, µM (titrated, usually from 46.1 µM), inactives show at the highest dose activity, negative = toxicity, actives largely listed as cytotoxic | hit rate 2% among 360,000 | AID 686971;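 further: potency means the concentration at half of the fitted maximal effect; 0% = DMSO wells and -100% = cell-free medium wells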
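Knockdown cells (IDH1KD HT-1080) received compounds 2 h after plating at 750 cells/well and were kept 48 h at 37 °C in 5% FBS RPMI. A CellTiter-Glo luminescence read gave % activity for curve fitting.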
ELG1 DNA repair: blocks ELG1-dependent DNA repair in HEK293T cells; hit rate 2.3% among 330,000; Potency, µM (doses to about 46.1 µM), for the others: at the top dose activity change, negative = inhibition, most hits filed as inhibitors; HEK293T ELG1-luciferase reporter, luminescence, 16 h; DNA damage induced by 5-fluorouridine; further: potency means the concentration at half of the fitted maximal effect; nearly all actives have a fitted effect of over 55% in size
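Step one: seed 2,000 cells per well. Step two: pin-transfer compound or DMSO alongside 5-fluorouridine. Step three: incubate 16 hr, 37 °C, 5% CO2. Step four: add ONE-Glo, wait 30 min, read luminescence.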
* marks the source's active call; other numbers are inactive results; ? = inconclusive; / = no result given; [ ] = another dose, or the depositor's remark. Rows were chosen to be rich in hits. Some 19% of all compounds tested hit in one or more screens of this group. Unless noted, the call rests on the fitted dose curve; in most records, active means well fitted curve in the direction sought with a large enough effect; inconclusive means small, poorly fitted or top-dose-only effect, or another doubt; inactive means no such curve, though single readings can be large; an effect the other way counts as inactive or inconclusive. Unless noted, on the % scale 0 is the no-effect control and ±100 the full control effect.

SMILES	TDP1 cell CPT	HT1080-NT tox	DT40 TDP1 no CPT	IL1B secr inh	HT1080 IDH1KD tx	ELG1 DNA repair
COc1ccc(NC(=O)CSc2nc(-c3ccc(OC)cc3)cc(=O)[nH]2)cc1	-9%	/	-2%	/	/	/
O=C(Nc1ccccc1Cl)c1ccc(Cl)cc1Cl	-22%	19%	-24%	-4	13%	?
COc1ccccc1CNC(=O)c1cc(-c2cc(F)ccc2OC(C)C)n[nH]1	16µM*	8%	21µM*	-8	2%	/
Cc1cccc(NC(=O)c2ccc(N3C(=O)C4C5C=CC(C6CC56)C4C3=O)cc2)c1 (stereo not given)	?	-11%	?	6	-3%	8.2µM*
CCCCC(=O)Nc1nc(-c2ccc(S(=O)(=O)N3CCOCC3)cc2)cs1	?	?	18µM*	-6	-25%	?
COc1ccc(-c2cc3c(=O)n(CC(=O)Nc4ccc(C(C)=O)cc4)ncn3n2)cc1	7%	-3%	-6%	-22	-3%	?
COc1ccc2c(Cn3cnc4cc([N+](=O)[O-])ccc4c3=O)cc(=O)oc2c1	5.2µM*	3.7µM*	6.5µM*	1	2.6µM*	?
Cc1c(NC(=O)c2ccco2)cccc1-c1nc2cccnc2s1	21µM*	-13%	?	58	-2%	-17%
COc1ccccc1C1CN(Cc2cccc(O)c2)Cc2ccccc2O1 (stereo not given)	-3%[9.04 µM]	/	16µM*	/	/	/
COc1cc(CC(=O)Nc2cccc(SC)c2)cc(OC)c1OC	?	-18%	10µM*	7	-29%	?
CCCCCCCCN1C(=O)[C@H](CC(=O)N2CCOCC2)C[C@@]2(C(=O)OC)CC(C)(C)CC=C12	21µM*	?	18µM*	?	?	/
O=C(CSc1nnc(NC(=O)c2ccccc2F)s1)NC1CC1	2%	5%	12%	19	-9%	?
CCCN(CC(=O)Nc1ccccc1C)C(=O)CSc1ccccc1C	-3%	0%	-9%	-13	1%	-2%
CCNC(=O)/C(C#N)=C/c1c(N2CCN(C)CC2)nc2c(C)cccn2c1=O	10%	4%	-12%	-19	-1%	0%
O=C(CSc1ccc(-c2nc3ccccc3[nH]2)cn1)Nc1ccc2c(c1)OCCO2	-27%	0%	-24%	4	-6%	?
O=C(CSc1nc(=O)n(CCN2CCOCC2)c2c1CCC2)Nc1ccc(Cl)c(Cl)c1	-25%	/	?	/	/	/
CC(=O)c1ccc(NC(=O)Cn2nc(C)cc2C)cc1	6%	21%	4%	-5	11%	0%
CCOc1cc(C(=O)N2CCC3(CC2)NCCc2[nH]cnc23)cc(OCC)c1OCC	-1%	1%	7%	-4	0%	-7%
O=C(Cn1cnc2c(cnn2-c2ccc(F)cc2)c1=O)NCc1ccco1	2.9µM*	?	5.8µM*	39	18µM*	-29%
O=C(Nc1nc2c(s1)CN(Cc1ccccc1)CC2)C1CCCC1	?	7%	?	0	-22%	?
O=C(Nc1ccccc1N1CCCC1)C1=COCCO1	-11%	0%[9.24 µM]	5%	8	4%	8%
CC(C)C(C)NC(=O)COc1ccc([N+](=O)[O-])cc1Cl (stereo not given)	8.2µM*	1%	?	-8	-10%	0%
CC(C)n1c(=O)c2ccccc2n1CC(=O)N1CCOCC1	3%	15%	-19%	0	2%	/

Compound activity as filed in PubChem.
